Source: PubChem BioAssay
NS1 function inh = qHTS Assay for Inhibitors of Influenza NS1 Protein Function | Potency, µM (titrated, usually from 46.1 µM), for inactives: top-dose activity, positive = more growth | 270,000 tested, 0.4% active | AID 2326, 2010; also: potency is read from the fitted curve at half-maximal effect; actives are rising curves; nearly all actives have a fitted effect of over 50% in size
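S. cerevisiae expressing influenza A NS1, grown in glucose, washed, then diluted 1:100 into pH 6.0 -URA galactose medium with 23 nl compound. Growth recovery read as OD600; NS1-free strain serves as control.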
Shiga toxin inh = A qHTS for Small Molecule Inhibitors of Shiga Toxin; inhibition, % at 38.7 µM; 290,000 tested, 9.2% active; Vero cells, Shiga toxin protein synthesis inhibition reporter; in the data active = inhibition mostly above about 28%, no sharp cut-off; inactive = mostly below about 43%; also: 0% is about no effect
Pf growth 48h = Primary qHTS for delayed death inhibitors of the malarial parasite plastid, 48 hour incubation; Potency, µM (top dose mostly 28.7 µM), for the others: top-dose activity change, negative = inhibition, usual class: inhibitors; 310,000 tested, 5.9% active; AID 504832, 2011; P. falciparum luciferase growth in erythrocytes, 48 h; active = well fitted inhibition curve with a large enough effect; inconclusive = small, poorly fitted or top-dose-only effect, or another doubt; inactive = no such curve, though single readings can be large or run the other way; also: potency is read from the fitted curve at half-maximal effect; % is scaled to controls: 0 for no effect and ±100 for the full control effect
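Parasite viability was followed by luminescence of a genomically integrated firefly luciferase. Cultures held 0.1% parasitemia at 2% hematocrit (final), incubated under 5% CO2 at 37 C.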
SARS PLP yeast = qHTS of Yeast-based Assay for SARS-CoV PLP; S. cerevisiae expressing SARS-CoV PLpro, growth rescue; Potency, µM (top dose mostly 32.9 µM), inactives show top-dose activity, positive = growth rescue, most hits filed as activators; 330,000 tested, 0.19% active; also: potency is read from the fitted curve at half-maximal effect; 0% is about no effect; nearly all actives have a fitted effect of over 55% in size
Pf growth 96h = Primary qHTS for delayed death inhibitors of the malarial parasite plastid, 96 hour incubation; AID 504834, 2011; P. falciparum luciferase reporter growth, 96 h; 320,000 tested, 6.9% active; Potency, µM (top dose mostly 28.7 µM), for inactives: at the top dose activity change, negative = inhibition, actives largely listed as inhibitors; active = well fitted inhibition curve with a large enough effect; inconclusive = small, poorly fitted or top-dose-only effect, or another doubt; inactive = no such curve, though single readings can be large or run the other way; also: potency is read from the fitted curve at half-maximal effect; % is scaled to controls: 0 for no effect and ±100 for the full control effect
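P. falciparum expressing integrated firefly luciferase grown in erythrocytes (2% hematocrit, 0.05% parasitemia final) with compounds for 96 hours at 37 C, 5% CO2. Growth inhibition read as loss of luminescence after adding luciferase detection reagent.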
Cycloheximide cs = Cycloheximide Counterscreen for Small Molecule Inhibitors of Shiga Toxin. cell reporter, cycloheximide protein synthesis inhibition counterscreen. max response, %. 300,000 tested, 12% active; in the data active = max response mostly above about 13%, no sharp cut-off; inactive = mostly below about 14%; also: read at 38.3 µM for the half of the compounds with a filed dose; 0% is about no effect
An asterisk follows results filed as active; ? = inconclusive; nt = no result given; [ ] = dose if it differs, or a comment. An excerpt weighted towards active compounds, which were near 21% of everything screened. Unless noted, calls follow the shape of the full dose curve.

SMILES	NS1 function inh	Shiga toxin inh	Pf growth 48h	SARS PLP yeast	Pf growth 96h	Cycloheximide cs
CN(C)c1ccc(/C=c2\sc3n(c2=O)CCCN=3)cc1	-36%	13	43%	-4%	-4%[5.75 µM]	25*
CCOC(=O)c1ccc(NC(=O)CNNC(=O)COc2ccccc2C)cc1	nt	nt	nt	1%	nt	nt
Cc1ccc(N2C(=O)Nc3ccc(Br)cc3C2(O)C(=O)NCCN(C)C)cc1C (stereo unspecified)	2%	2	nt	0%	?	-4
Cc1ccc(C)c(N2C(=O)CC(Cc3ccccc3)C2=O)c1 (stereo unspecified)	-2%	-2	2%	-1%	15µM*	-1
CN(C(=S)SCc1ccccc1)C1CCS(=O)(=O)C1 (stereo unspecified)	7%	10	-9%[5.75 µM]	13%	-47%[5.75 µM]	0
CS(=O)(=O)Oc1ccc2c(c1)O/C(=C\c1cccc([N+](=O)[O-])c1)C2=O	1%	29	?	0%	?	4
CC1=C(C(=O)Nc2ccc(CC(=O)NCc3ccc(OC(C)C)cc3)cc2)SCCO1	6%	82*	102%	17%	?	42*
CCN1CCc2c(sc(NC(=O)c3ccc4ccccc4c3)c2C(N)=O)C1	-24%	28	12µM*	-1%	?	20*
COc1cc2c(cc1OC)C(c1cc3cccc(C)c3[nH]c1=O)N(C(=O)c1ccco1)CC2 (stereo unspecified)	20%	10	12µM*	1%	-6%	2
CC1=C(C(=O)OC(C)C)C(c2cccc(F)c2)N2C(=O)C(C)SC2=N1 (stereo unspecified)	?	-5	12µM*	7%	?	3
CC(=O)c1cccc(NC(=O)NNC(=O)c2ccc3ccccc3c2)c1	7%	-5	19%	-2%	?	1
O=[N+]([O-])c1ccc(/C=C/c2ccncc2)cc1	5%	68*	37%	-2%	?	30*
CC(C)(C)C(=O)[C@H]1[C@H](c2ccccc2)[C@@]2(N=C(c3ccccc3)OC2=O)C2c3ccccc3C=NN21 (stereo partly specified)	?	26	?	-10%	?	40*
Cc1ccc(S(=O)(=O)N2CCN(Cc3cc(C(C)(C)C)ccc3O)CC2)cc1	-2%	-17	12µM*	-7%	?	1
O=Nc1c(O)n(Cc2ccccc2)c2ccccc12	-5%	-9	-19%	-2%	-6%	-2
COCCN1C(=O)N(c2cccc(C)c2)C(=O)C1CC(=O)Nc1cc(OC)cc(OC)c1 (stereo unspecified)	-1%	12	-13%	-5%	?	-3
CCc1cccc(NC(=O)Cn2cccc2)c1	-11%	16	72%	6%	4.7µM*	15
C/C(CC(=O)Nc1ccc(Cl)cc1)=N\NC(=O)C(=O)N1CCCCC1	-3%	52*	41%	0%	1%	16*
O=C(CSc1nnc(-c2ccncc2)o1)Nc1ccc(F)c(F)c1	nt	nt	64%	3%	40%	nt
COc1ccc(C(=O)OCC(=O)c2ccc(Br)s2)c(OC)c1	nt	nt	55%	-1%	49%	nt
COc1cc(/C=C/C(=O)Nc2cc(C(F)(F)F)ccc2Cl)cc(OC)c1OC	0%	-12	10µM*	-21%	2.6µM*	-5
COCC(=O)n1nc(-c2ccccc2)nc1NCc1ccc(N(C)C)cc1	4%	65*	49%	-1%	?	38*
Cc1ccc(N2C(=O)C3C4CC(=O)C(c5ccccc54)C3C2=O)cc1C (stereo unspecified)	5%	-3	11%	-8%	434%	5
CC1CN(C(=O)Nc2ccc(Br)cc2Cl)CC(C)O1 (stereo unspecified)	0%	-1	-13%	0%	?	1
CCOP(=O)(OCC)C(NC(=O)c1cccs1)C(F)(F)F (stereo unspecified)	nt	-15	39%	0%	-14%	4
SMILES	NS1 function inh	Shiga toxin inh	Pf growth 48h	SARS PLP yeast	Pf growth 96h	Cycloheximide cs
CN(C)S(=O)(=O)c1ccc(N2CCCC2)c(C(=O)Nc2nc(-c3ccc(F)c(F)c3)cs2)c1	18%	32	?	-23%	10µM*	28*
CC(=O)Nc1ccc(NC(=O)COC(=O)/C=C/c2ccc3c(c2)OCO3)cc1	nt	nt	-5%	1%	-5%	nt
N#C/C(=C/c1cccc([N+](=O)[O-])c1)C(=O)Nc1ccccc1O	-39%	22	9%	-4%	12%	13*
CN(C(=O)c1ccccc1)c1nc2ccccc2s1	-67%	74*	-31%	-2%	-7%	46*
Cc1nc(S/C(C(=O)O)=C2/C(=O)Nc3ccccc32)n[nH]1	-2%	-8	-11%	-6%	-10%	-2
COc1ccc(CC(=O)NC2CC(C)(C)NC(C)(C)C2)cc1	-3%	-7	-7%	6%	?	-1
CCOC(=O)C1(CC2CC2)CCN(C(=O)c2cc(C3CC3)nc3ccccc23)CC1	21%	55*	?	-1%	?	34*
CC(=O)c1cccc(OCc2cc(C(=O)N(C)CCc3ccccn3)no2)c1	0%	37	-1%	-1%	?	15*
Cc1noc(C)c1C(=O)OCC(=O)Nc1ncc(C(F)(F)F)cc1Cl	nt	nt	nt	1%	nt	nt
CCO[C@H]1OC(C(=O)NCc2nc3ccccc3[nH]2)=C[C@@H](C2CCCCC2)[C@@H]1CCCO	-10%	-10	?	0%	9.3µM*	2
CCC1CCCCN1C(=O)COc1c(Br)cc(Br)c2cccnc12 (stereo unspecified)	-5%	-7	?	0%	?	-2
CC(=O)Nc1nc2c(ccc3ccccc32)s1	-7%	20	47%	14%	10µM*	9.9*
CNC(=O)c1cccn(Cc2cc(C(F)(F)F)cc(C(F)(F)F)c2)c1=O	nt	-2	-12%	-8%	?	4
CS(=O)(=O)c1ccccc1C(=O)Nc1cccc2ncccc12	-3%	-4	?	1%	?	-3
Cc1cccc(C)c1NC(=O)CN(C)C(=O)c1ccccc1Sc1ccccc1C#N	nt	nt	9.3µM*	0%	?	nt
O=C(COc1ccc(F)cc1)NCCNC(=O)COc1ccc(F)cc1	nt	nt	nt	2%	nt	nt
COc1cc(OC)cc(-c2cc(N)n(S(=O)(=O)Cc3ccccc3)n2)c1	12%	-7	nt	-2%	8.3µM*	-6
O=C(NCc1ccccc1Cl)C1CCCN(S(=O)(=O)c2cccc3nonc23)C1 (stereo unspecified)	-4%	-10	-20%	-3%	-5%	-4
COc1ccccc1NS(=O)(=O)c1ccc(/C=C/C(=O)O)cc1	nt	-6	16%	0%	3%	10
CCN(CC)C(=S)Nc1ccc(C(=O)OC)cc1	6%	14	-4%	0%	?	-1
O=C(CSc1ccccn1)c1ccc(F)cc1	2%	58*	nt	24%	-17%	34*
CC1SCC(NC(=O)c2ccccc2Cl)CS1 (stereo unspecified)	3%	74*	70%	-2%	97%	53*
